Among the data in PubChem BioAssay (NCI) are growth values, retold here.

Compounds without any hit were thinned out: in the full panel of roughly 83,000, 20% have a hit.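 96-well plates, one dose, 48 hours. Percent growth reported; active if below 10.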 Values without a mark were called inactive. Active and inactive are the calls of the source.

This assay has as its system BT-549 breast. As to the kind of experiment: NCI-60 one-dose screen, 48 h (100 = growth as untreated, 0 = no growth, -100 = all killed). The conditions noted are these: 10 µM.
On to `Cc1n[nH]c(C)c1N=Nc1cccc2c1C(=O)c1ccccc1C2=O`, for which the growth is 100%.

`O=C(CCCCNC(=O)c1nc(-c2ccccc2)n(-c2ccccc2)n1)NO`: the growth is 94.7%.

As for `Cc1c(Cl)cccc1NC(=O)CN1CCOCC1`, the growth was 97.4%.

Take `COc1ccc2nc3cc(Cl)ccc3c(N)c2c1`: the growth is -95.6% (active).

`Cc1ccc(C(=O)/C=C/c2ccccc2)s1`: the growth was 99%.

Regarding `CC(=O)/C(=C/c1ccc(Br)cc1)C(=O)c1ccccc1`, the growth is 96.9%.

As for `CN1C(=O)C2(Nc3cc(Cl)ccc3S2)c2cc(Cl)ccc21` (stereo not given), the growth was 80.1%.

With `COc1cc(CNC(=O)C2CSC3(C)c4ccccc4C(=O)N23)cc(OC)c1OC` (stereo not given), the growth is 108%.

As for `Brc1ccc2c(c1)-c1ccccc1C1=NCCN12`, the growth is 11%.

On to `COc1cc(-c2nn(-c3ccc(NC(=O)NCCNS(=O)(=O)c4ccc(F)cc4)cc3)cc2-c2ccncc2)ccc1Cl`, for which the growth is -3.98% (active).

As for `Cc1cc(Cl)ccc1Nc1nc(C(F)(F)F)ccc1C(=O)N/N=C/c1cccc(O)c1`, the growth is 9.22% (active).

For `CS(=O)(=O)c1nccc(-c2c(-c3cccc(OCc4ccc(F)cc4)c3)nc3sccn23)n1`, the growth is 41.7%.

As for `COc1cc(/C=C/c2cc(/C=C/c3ccc(O)c(OC)c3)n(C(=O)Nc3ccc(C)cc3)n2)ccc1O`, the growth is -23% (active).

Consider `CCCN(CCC)C(=O)[C@H](CC)[C@@H]1CC[C@@H](C)[C@@H]([C@H](C)[C@@H](O)[C@@H](C)C(=O)[C@H](CC)C2O[C@]3(C=C[C@@H](O)[C@]4(CC[C@@](C)([C@H]5CC[C@](O)(CC)[C@H](C)O5)O4)O3)[C@H](C)C[C@@H]2C)O1` (stereo not given in full), for which the growth was 6.17% (active).

`COc1cc2cc(Oc3ccc(NC(=O)c4cccc(C(F)(F)F)c4)cc3)c(C)nc2cc1OC`: the growth was 16.3%.

As for `CCc1cc(Cl)c(OC)c(C(=O)NCC2CCCN2CC)c1O` (stereo not given), the growth is 89.2%.

As for `CN1CCc2c(sc3nc4n(-c5ccc(Cl)cc5)cnn4c(=O)c23)C1`, the growth was 93.4%.

As for `O=C(N/N=C/c1ccc([N+](=O)[O-])cc1)c1ccccc1Nc1cccc(C(F)(F)F)c1`, the growth was 77.8%.

For `COc1ccc(/C=C2\CCCC3=C2NC(N)=NC3c2ccc(OC)c(OC)c2)cc1OC` (stereo not given), the growth is 36.1%.

`CCOC(=O)CN(c1sc(C)c(C)c1C(=O)OCC)S(=O)(=O)c1ccc(C)cc1`: the growth was 102%.

On to `CC(=O)OC1CC2C(C)(C)CCC[C@]2(C)C2=C1C(O)=C(C(C)C)C(=O)C2=O` (stereo not given in full), for which the growth was -21.9% (active).

Consider `CCC(=O)OC1CCC2C3CCC(=O)OC3C(C)(CCC(=O)O)CC12C` (stereo not given), for which the growth was -8.83% (active).

In the case of `O=[N+]([O-])c1ccc(NCSc2ccc(Cl)cc2)cc1`, the growth was 71.5%.

On to `CNC(=O)c1cn(C2CC2)c2cc(N3CCN(C(=O)c4cc(OC)c(OC)c(OC)c4)CC3)c(F)cc2c1=O`, for which the growth is 112%.

For the compound `CCCCN(CCCC)C(=O)[C@H](CC)[C@@H]1CC[C@@H](C)[C@@H]([C@H](C)[C@@H](O)[C@@H](C)C(=O)[C@H](CC)C2O[C@]3(C=CC(=O)[C@]4(CC[C@@](C)([C@H]5CC[C@](O)(CC)[C@H](C)O5)O4)O3)[C@H](C)C[C@@H]2C)O1` (stereo not given in full), the growth is 62.7%.

For `CCn1c2ccc(O)cc2c2c(C)c3c[n+](C)ccc3c(C)c21`, the growth was -13% (active).

On to `COc1ccc(Cl)cc1Nc1nc(C(F)(F)F)ccc1C(=O)N/N=C/c1cc(OC)c(OC)c(OC)c1`, for which the growth is 15.9%.

With `O=C(CI)OCC(COC(=O)CI)OC(=O)CI`, the growth was 74.6%.

Turning to `COc1ccc(-c2cc(-c3ccc(OC)c(OC)c3)nc(SCCCC(=O)NO)n2)cc1`, the growth is 8.08% (active).

For `O=C(CSc1nnc(-c2ccc(Cl)cc2)o1)Nc1ccc(C(=O)/C=C/c2ccc(Cl)cc2)cc1`, the growth was 133%.

As to `CCOc1ccccc1/C=N\N=C(\N)N/N=C/c1ccccc1OCC`, the growth was 36%.

Turning to `CCCc1cn(CC(=O)Nc2nc3ccccc3s2)nn1`, the growth is 103%.

For the compound `Fc1ccc(C(c2ccc(F)cc2)C(Cl)Cl)cc1`, the growth was 95.5%.

`COc1ccc2c(c1)CC=C1[C@@H]2CC[C@]2(C)C(=O)/C(=N/O)C[C@@H]12`: the growth is 88.8%.

As for `Cc1ccc(Cl)cc1NC(=O)CCl`, the growth was 57.2%.

As for `O=C(CCCSc1nc(-c2ccccc2)cc(-c2ccc(Cl)cc2)n1)NO`, the growth was 38.6%.

For `CC(=O)N[C@H](C(=O)N[C@@H](CCCNC(=N)N)C(=O)N[C@@H](CCCCN)C(=O)N[C@@H](CCCNC(=N)N)C(=O)N[C@]1(C)CCCCCC/C=C\CCC[C@@](C)(C(=O)N[C@@H](CCCNC(=N)N)C(=O)N[C@@H](CCC(=O)O)C(=O)N[C@@H](CC(C)C)C(=O)N[C@H](C(=O)N[C@@H](CCC(=O)O)C(N)=O)C(C)C)NC(=O)[C@H](CCC(N)=O)NC(=O)[C@H](CC(C)C)NC(=O)[C@H](CC(C)C)NC(=O)[C@H](CCCNC(=N)N)NC(=O)[C@H](CCCNC(=N)N)NC(=O)[C@H](CC(C)C)NC1=O)C(C)C`, the growth is -46% (active).

With `COc1ccc(-c2cc(-c3ccccc3)nc(SCCCC(=O)NO)n2)cc1`, the growth was 19.6%.

Regarding `COc1ccc(C(=O)N2C=Cc3ccccc3C2C#N)cc1` (stereo not given), the growth was 103%.

On to `COc1ccc(-c2cc(-c3ccc(Cl)cc3)nc(SCCCC(=O)NO)n2)cc1OC`, for which the growth was 30.4%.
